The list is not random: actives were taken first. Their share in the collection is about 1.2%.
Sa ugtP lethal: growth inhibition of ugtP-null S. aureus, primary screen, RN4220 ugtP deletion, OD600; growth inhibition, % (test concentration not listed); 16 h; actives 0.54% (n = 330,000); in the data active = growth inhibition above about 68%;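 also: plate controls were untreated wells for no effect and antibiotic for full effect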
Vc quorum ag: inducers of Vibrio cholerae quorum light production without autoinducers, primary screen, BH1578 luxS cqsA deficient, single point | V. cholerae BH1578 lux reporter, luminescence, 6 h | activation, % at 18.7 µM | actives 0.16% (n = 350,000) | AID 588436, 2011; in the data active = activation mostly above about 9.7%, no sharp cut-off
PfHsp40 yeast: rescue of yeast from PfHsp40 toxicity, primary screen, S. cerevisiae, ATP luminescence; growth rescue, % at 12.5 µM; actives 0.68% (n = 340,000); S. cerevisiae expressing PfHsp40, growth rescue; in the data active = growth rescue above about 28%, passing the limit was not always enough;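 also: yeast W303a lacking pdr1 and pdr3 grown in galactose medium; growth measured after three days at 30 °C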
Mtb bLac sens: beta-lactam sensitization of Mtb H37Rv, H37Rv. M. tuberculosis H37Rv growth with meropenem, percent inhibition. inhibition, % at 25 µM. actives 0.27% (n = 330,000). AID 434955, 2010; call rule not given here;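 also: growth measured after seven days incubation then overnight dye step; 0% = bacteria only wells and 100% = bacteria with antibiotic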
RN4220 kill: growth inhibition of S. aureus RN4220, primary screen, OD600; actives 0.33% (n = 330,000); AID 1259311, 2017; 16 h; inhibition, % (no concentration beside the values); in the data active = inhibition above about 85%;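 also: plate controls were untreated cells for no effect and reference antibiotic for full effect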
Starred values were filed as active, the others as inactive; i = inactive; ? = inconclusive; · = not tested or not shown.

SMILES	Sa ugtP lethal	Vc quorum ag	PfHsp40 yeast	Mtb bLac sens	RN4220 kill
Cc1ccc2c(c1)S/C(=C\c1cccc[n+]1C)N2CCO	-0.1	i	-0.6	-3.4	0.6
CCC(C)Sc1ccc(C2N[C@@](Cc3ccccc3)(C(=O)OC)C3C(=O)N(C)C(=O)C23)cc1 (stereo partly specified)	-7.0	·	·	·	6.6
COc1ccc(C(=O)/C=C2/C(=O)Nc3ccccc32)cc1	98.5*	-3.4	2.0	74.9	96.9*
N#CC1=C(N)C(C#N)(C#N)C2(C(=O)Nc3ccccc32)C2CCCC=C12 (stereo unspecified)	-15.0	-3.6	30.2*	6.1	16.8
O=C(OC1C(Oc2ccccc2COC(=O)C2(O)C=CCCC2=O)OC(CO)C(O)C1O)c1ccccc1 (stereo unspecified)	-3.0	·	·	·	8.9
Oc1ccc(C=NN2CCOCC2)c(O)c1O	-4.7	·	·	·	7.6
C=CCN1C(=O)C(=Cc2ccc(Cl)cc2)N=C1SCC(=O)NC1CCCCC1	6.0	·	·	·	4.7
COc1ccc2sc(-c3ccc(N(C)C)cc3)c(C#CC(C)(C)O)c2c1	3.7	i	0.6	·	3.7
COc1cc(C(=O)NCCSc2ccc(Cl)cc2)cc(OC)c1OC	-5.4	3.0	-0.7	-5.7	0.5
CC(C)(C)NC(=O)c1cnn(-c2ccccc2)c1NC(=O)c1ccccc1	-11.4	-1.5	0.2	2.9	-2.9
O=C(c1ccc(-n2c(SCc3cccc(F)c3)nc3ccccc3c2=O)cc1)N1CCOCC1	-5.0	i	-0.3	1.2	-1.8
NC(=O)COC(=O)c1oc2ccccc2c1CSc1ccc(Cl)cc1	96.2*	0.7	0.0	5.5	-5.5
CN1/C(=C\C(=O)Nc2ccc(Br)cc2)C(C)(C)c2ccccc21	95.9*	-0.8	2.1	97.2	94.3*
CCN1C(=C(C#N)C#N)C=Cc2cc(C)ccc21	7.5	0.1	0.0	-1.1	7.7
Cc1cccc(Oc2cc([N+](=O)[O-])cc3c2C(=O)Nc2ccccc2O3)c1	97.3*	-0.4	-0.3	-4.9	98.2*
O=C1Nc2ccccc2Oc2cc([N+](=O)[O-])cc(Oc3ccccc3)c21	86.4	-0.3	-0.1	3.1	93.5*
Cc1ccc(/C=C2/Sc3ccccc3N(CC(=O)NCC3CCCO3)C2=O)cc1 (stereo unspecified)	8.1	-0.3	4.1	1.7	2.7
CCN1/C(=C2\SC(=S)N(Cc3ccccc3)C2=O)Sc2ccccc21	-7.2	-0.3	-0.8	13.9	-3.3
NC(=O)C1CCCNc2c(I)cc([N+](=O)[O-])cc2C(=O)NC(CO)C(=O)NC(Cc2ccc(O)cc2)C(=O)N1 (stereo unspecified)	-1.1	·	·	·	4.3
O=C(COC(=O)c1ccc([N+](=O)[O-])o1)Nc1ncc(Cl)cc1Cl	·	i	49.2*	27.1	·
COC(=O)c1cc2c(ccn2-c2ccc(F)cc2)n1CC(C)C	74.3	i	0.8	-0.3	8.8
O=C(NC(NC(=S)Nc1cccc(Cl)c1)C(Cl)(Cl)Cl)OCc1ccccc1 (stereo unspecified)	95.8*	0.4	-0.7	5.7	90.0*
O=C(CSc1ccc(-c2ccccn2)nn1)NCc1ccc(F)cc1	-0.8	i	247.5*	-0.7	5.7
O=S(=O)(c1cccc(-c2nnc(SCc3nc4ccccc4s3)o2)c1)N1CCOCC1	8.4	-6.2	46.1*	-11.1	6.1
CCC(=NNC(=S)NC(C)C)c1ccc(OC(F)F)cc1	19.5	·	·	·	1.8
SMILES	Sa ugtP lethal	Vc quorum ag	PfHsp40 yeast	Mtb bLac sens	RN4220 kill
CC(=NNC(=O)CNC(=O)C1COc2ccccc2O1)c1ccco1 (stereo unspecified)	4.7	·	·	·	1.0
Cc1ccc(C)c(NC(=S)NNC(=O)c2cc3c(s2)CCC(C)C3)c1 (stereo unspecified)	-2.4	-0.1	5.9	-2.0	1.3
Fc1ccc(NC(=S)NN=Cc2ccccc2Cl)cc1	86.3*	-1.3	-0.9	·	-4.2
COc1ccc(OC)c(C(c2c(O)c3ccccc3oc2=O)c2c(C)n(C)n(-c3ccccc3)c2=O)c1 (stereo unspecified)	1.6	-3.7	45.9*	-6.2	1.4
CC(C)CC1CN=C(Nc2ccccc2)N1CCC1CCCC1 (stereo unspecified)	-10.6	·	·	·	5.2
CC(C)CC1COCCS(=O)(=O)N1Cc1ccc(Cl)c(Cl)c1 (stereo unspecified)	-3.2	·	·	·	2.7
O=C(CN1CCN(Cc2ccc(F)cc2Cl)C1=O)NCCc1ccccc1	3.1	-0.3	0.4	-11.4	6.6
O=C(Nc1ccc(Cl)c([N+](=O)[O-])c1)C(Sc1ccccc1)c1ccccc1 (stereo unspecified)	99.2*	i	?	4.3	85.9*
CCC(=O)OC1C(OC(C)=O)[C@@]2(O)C(CC(O)C2(C)C)[C@](C)(O)C2CCC3C(O)[C@]12C[C@@]3(C)O (stereo partly specified)	1.1	·	·	·	5.6
O=C(c1cc(-c2ccccc2)n[nH]1)N1CCN(S(=O)(=O)c2ccccc2)CC1	-13.4	-0.7	30.2*	?	-0.7
Cc1ccc(NC(=S)c2nc3ccccc3[nH]2)cc1	-5.6	0.3	0.5	-0.1	-5.0
CN(/N=C/c1cc(Cl)cc(Cl)c1O)C(=S)NC(C)(C)C	·	-0.5	-0.4	6.8	·
CCCc1cc(=O)oc2c(C)c3occ(C)c3cc12	-0.1	23.2*	-0.2	63.7	12.2
COc1ccc(C2C3C(=O)N(C(C)(C)C)C(=O)C3[C@]3(Cc4ccc(Cl)cc4)C(=O)N(c4cccc(C)c4)C(=O)N23)cc1 (stereo partly specified)	11.0	·	·	·	5.5
C#CCOCCOCCOCCNc1nc(N2CCN(C(=O)CCCCCCCCCCNC(=O)[C@H]([C@@H](C)CC)n3cc(CCCCCN)nn3)CC2)nc(N2CCN(C(=O)CCCCCCCCCCNC(=O)[C@H]([C@@H](C)CC)n3cc(CCCCN=C(N)N)nn3)CC2)n1	·	i	69.0*	86.1	·
Cc1c(C2C(CC#N)C2(C)C)c2ccccc2n1C (stereo unspecified)	4.1	·	·	·	6.5
O=C(C1CC(=O)N(C2CCCCC2)C1)N1CCc2ccccc21 (stereo unspecified)	-4.2	-0.3	61.0*	4.7	3.3
O=C(NC(NC(=S)Nc1cccc(C(=O)O)c1)C(Cl)(Cl)Cl)OCc1ccccc1 (stereo unspecified)	8.8	-0.4	-0.8	-6.0	3.0
CCN(CC)S(=O)(=O)c1ccc(Cl)c(NC(=O)COC(=O)c2ccc([N+](=O)[O-])o2)c1	-7.5	-0.4	49.1*	65.6	0.1
CC(CC(=O)NCCCN1CCOCC1)=NNC(=O)COc1ccc(C)cc1	12.3	·	·	·	4.8
C=CCC(Cc1ccc(F)cc1)C(=O)OCC1CCCN1C(=O)C(CC=C)CC(=O)N(CCO)Cc1ccccc1 (stereo unspecified)	0.2	·	·	·	-0.1
Cc1ccc(NC(=S)c2nc3ccccc3[nH]2)c(C)c1	10.7	i	331.1*	7.9	-6.5
C#CCOCCOCCOCCNc1nc(N2CCN(C(=O)[C@H]([C@@H](C)CC)n3cc(CCCCN)nn3)CC2)nc(N2CCN(C(=O)[C@H](CCCCN)n3cc(CCCC)nn3)CC2)n1	·	i	33.0*	-9.5	·
O=c1[nH]c(=O)n(C2OC(CO)C(O)C2O)cc1F (stereo unspecified)	·	i	203.0*	·	·
Cc1ccc(C(=O)c2ccccc2C(=O)O)c(O)c1	10.9	-0.4	-0.2	16.1	9.7
CCCC(=O)Nc1cccc2c1CCCC2	-5.6	-0.1	-2.1	9.4	3.4
COc1cc(/C=C/C(=O)OCC(=O)NC(=O)NC(C)(C)C)ccc1OCC#N	7.2	-0.1	83.0*	55.5	2.1

Screening data from PubChem BioAssay.
